Here are results for 69 molecules from PubChem BioAssay AID1835 (Johns Hopkins Ion Channel Center, 2009).

The whole screen tested about 2,400 compounds, of which about 750 (31%) were called active. The list shows a part of the results. A number with no mark means an inactive call.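 Rule for the calls: active = median signal gain over dofetilide-blocked control wells reaching their mean plus 3 SD, so readout 1 at least 0; inactive = the rest.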

In the assay the target is Voltage-gated inwardly rectifying potassium channel KCNH2 (Homo sapiens) (UniProt Q12809). The assay is described as follows: modulators restoring hERG flux under dofetilide – cell-based, thallium flux, duplicate retest, dofetilide IC70, confirmation (AID 1835). The note with it: hERG cell line, FluxOR thallium flux, dofetilide-blocked; at 10 µM; hits give high values. In general terms: The hERG channel carries a current that helps repolarise heart muscle cells.
Chain of Voltage-gated inwardly rectifying potassium channel KCNH2 (Homo sapiens) (Q12809 whole entry, looked up): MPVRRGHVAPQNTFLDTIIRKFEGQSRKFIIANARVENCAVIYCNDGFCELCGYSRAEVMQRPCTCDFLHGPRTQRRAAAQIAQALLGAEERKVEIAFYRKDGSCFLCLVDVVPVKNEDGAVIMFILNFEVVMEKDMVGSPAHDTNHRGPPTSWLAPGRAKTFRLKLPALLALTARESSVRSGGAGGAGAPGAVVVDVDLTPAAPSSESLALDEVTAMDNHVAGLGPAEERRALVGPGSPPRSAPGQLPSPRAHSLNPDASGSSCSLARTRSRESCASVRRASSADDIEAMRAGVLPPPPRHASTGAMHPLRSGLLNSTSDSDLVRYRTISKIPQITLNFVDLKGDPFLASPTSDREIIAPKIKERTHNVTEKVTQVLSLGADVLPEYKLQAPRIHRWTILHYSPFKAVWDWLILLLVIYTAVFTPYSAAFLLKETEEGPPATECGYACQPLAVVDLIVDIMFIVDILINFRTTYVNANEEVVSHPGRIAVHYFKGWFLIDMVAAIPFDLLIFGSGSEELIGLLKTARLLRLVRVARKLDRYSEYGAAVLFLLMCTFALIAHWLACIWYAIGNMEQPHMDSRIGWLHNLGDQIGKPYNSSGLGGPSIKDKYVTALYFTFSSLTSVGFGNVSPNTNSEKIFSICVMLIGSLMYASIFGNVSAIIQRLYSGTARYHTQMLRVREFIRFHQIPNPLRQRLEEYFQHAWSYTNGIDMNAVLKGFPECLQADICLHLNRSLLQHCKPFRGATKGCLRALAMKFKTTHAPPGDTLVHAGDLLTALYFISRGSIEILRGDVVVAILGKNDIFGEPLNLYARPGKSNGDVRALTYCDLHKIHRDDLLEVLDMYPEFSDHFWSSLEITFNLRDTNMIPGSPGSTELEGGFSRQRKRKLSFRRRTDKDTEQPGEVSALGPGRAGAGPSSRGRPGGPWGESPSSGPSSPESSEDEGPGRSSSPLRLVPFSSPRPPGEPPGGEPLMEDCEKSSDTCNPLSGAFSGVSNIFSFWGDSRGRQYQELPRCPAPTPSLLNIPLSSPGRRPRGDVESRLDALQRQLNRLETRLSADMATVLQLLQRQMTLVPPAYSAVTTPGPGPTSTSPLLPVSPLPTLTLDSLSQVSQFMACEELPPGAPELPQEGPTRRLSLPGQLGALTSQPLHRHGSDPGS
In the case of `O=C1CC(c2ccccc2)c2cccc(F)c21` (centres undefined), the activity increase over dofetilide control, less the hit threshold is -22%.
Then `CCC(C)NC(=O)CSc1ncnc2sccc12` (centres undefined), with -7%; and `CCC(C)(C)C1CCc2c(sc(NC(=O)c3ccccc3C(=O)O)c2C#N)C1` (centres undefined), with 18% (active).
The value for `COc1ccc(OC)c(NC(=S)NC(=O)c2ccc(Br)o2)c1` was 0% (active).
Then `O=C(O)CN1C(=O)c2ccc(Oc3ccc4c(c3)C(=O)N(CC(=O)O)C4=O)cc2C1=O`, with -10%; and `CCOc1ccc(N=Nc2ccc(O)c3ncccc23)cc1`, with 0%.
For `C/C(=N/NC(=O)c1ccncc1)c1ccc2c(c1)OCO2`, the activity increase over dofetilide control, less the hit threshold is -9%.
Then `CCOC(=O)c1sc2nc(N3CCOCC3)c3c(c2c1N)CCN(Cc1ccccc1)C3`, with -5%; and `COc1cccc(C(=O)NNC(=O)C(=O)Nc2cccc3ccccc23)c1`, with 52% (active); and `CC(C)OC(=O)c1c(NC(=O)c2ccco2)sc2c1CCCCC2`, with -12%.
In the case of `COc1cc(/C=C2/C(=O)NN(c3ccccc3)C2=O)cc(Br)c1O`, the activity increase over dofetilide control, less the hit threshold is -25%.
In the case of `O=c1c2cc(Cl)ccc2nc(-c2ccc([N+](=O)[O-])cc2)n1O`, the activity increase over dofetilide control, less the hit threshold is 16% (active).
In the case of `CCOC(=O)Cc1csc(NC(=S)NC(=O)c2ccccc2Br)n1`, the activity increase over dofetilide control, less the hit threshold was 22% (active).
The value for `O=C(N/N=C/c1ccccn1)c1sc2ccccc2c1Cl` was -27%; that for `COc1cc(OC)cc(C(=O)NC(=S)Nc2ccc(NC(=O)c3ccco3)cc2)c1` was -15%.
As to `CCOc1nc(-c2ccccc2)ccc1-c1noc(COC)n1`, the activity increase over dofetilide control, less the hit threshold was -7%.
As for `CC1Cc2ccccc2N1C(=S)NC(=O)c1ccc(Cl)cc1Cl` (centres undefined), the activity increase over dofetilide control, less the hit threshold is 55% (active).
As for `CCOc1ccc(/C=C2\CCc3ccccc3C2=O)cc1`, the activity increase over dofetilide control, less the hit threshold is -13%.
Then `O=C1CN(C(=O)COc2ccccc2F)c2ccccc2N1`, with -17%; and `CC(Oc1ccc(Br)cc1Br)C(=O)Nc1cccnc1` (centres undefined), with 9% (active).
Then `CCN1C(=O)c2cccc3c(S(=O)(=O)NCC4CCCO4)ccc1c23` (centres undefined), with -22%.
In the case of `Cc1cccc(NC(=S)N/N=C2\CC(C)(C)Oc3ccc(O)cc32)c1`, the activity increase over dofetilide control, less the hit threshold is -5%.
Then `N#C/C(=N\Nc1ccccc1F)c1nc(-c2ccccc2)cs1`, with -14%; and `CCOc1ccc(NC(=O)CN(C)C(=O)c2c(-c3c(F)cccc3Cl)noc2C)cc1OCC`, with -7%.
Consider `CCOc1cc(C(=O)NC)cc(OCC)c1OCC`, for which the activity increase over dofetilide control, less the hit threshold is -13%.
Then `Fc1ccc2nc(Nc3nc4c(F)cc(F)cc4s3)sc2c1`, with 4% (active).
Then `O=c1c2cc(Br)ccc2nc(-c2ccc([N+](=O)[O-])cc2)n1O`, with 47% (active).
The value for `O=C(CN1C(=O)S/C(=C\c2cccs2)C1=O)Nc1ccc(O)c(C(=O)O)c1` was -3%; that for `CCOC(=O)c1c(SCC(=O)Nc2nc(C)cs2)nc(=O)[nH]c1C` was -16%.
On to `c1ccc2c(c1)c1ccccc1n1c(-c3ccc4c(c3)OCO4)nnc21`, for which the activity increase over dofetilide control, less the hit threshold was 1% (active).
Then `O=C(COC(=O)c1cc(S(=O)(=O)NCc2ccccc2)ccc1O)NCc1ccccc1`, with -7%; and `CCOC(=O)C1=C(Cc2ccc(C)cc2)C(=O)c2ccccc2C1=O`, with 17% (active).
Then `CN1C(=O)/C(=N/OC(=O)c2ccccc2)c2ccccc21`, with 3% (active); and `O=C(COc1ccc(C(=O)c2ccccc2)cc1)Nc1cccnc1`, with 4% (active); and `O=C1c2nc3cc(-c4ccco4)[nH]n3c(=O)c2CN1Cc1ccccc1`, with -10%.
The value for `Oc1c(Br)cc(Br)cc1C=Nc1cccc2ncccc12` was -7%; that for `O=C(COC(=O)c1cc[n+]([O-])cc1)Nc1cc([N+](=O)[O-])ccc1Cl` was -20%; that for `O=C(NC(=S)Nc1ccccc1N1CCCC1)c1ccc(-c2cccc([N+](=O)[O-])c2)o1` was -6%.
Consider `Cn1c(=O)c2c(nc(Cl)n2CC(=O)N2CCCCC2)n(C)c1=O`, for which the activity increase over dofetilide control, less the hit threshold is -11%.
Then `Cc1ccc(CNC(=O)CN2C(C)CCCC2C)cc1` (centres undefined), with -7%.
The value for `COc1ccccc1C(=O)Nc1ccnn1C1CCN(C(=O)c2ccoc2C)CC1` was -7%; that for `Cc1ccc(OCCC(=O)OC(C)C(=O)Nc2ccc(Cl)cn2)cc1` (centres undefined) was -11%; that for `CCOC(=O)c1c(C)[nH]c(=S)c(C#N)c1-c1ccc(Cl)cc1` was -5%.
Then `N#Cc1ccc(OCc2nnc(-c3ccc([N+](=O)[O-])cc3)o2)cc1`, with -3%; and `N#CCCn1cc(/C=N/NC(=O)c2ccncc2)c(-c2ccc(F)cc2)n1`, with -2%; and `Cc1ccc(C(=O)NC(=S)N2CCN(c3cc(C)ccc3C)CC2)cc1`, with -3%.
As for `NC(=O)c1nn2c(C(F)(F)F)cc(-c3ccccc3)nc2c1Br`, the activity increase over dofetilide control, less the hit threshold was -8%.
The value for `COc1ccc(CS(=O)(=O)CC2(O)CCN(C(=O)c3cccc(C(F)(F)F)c3)CC2)cc1` was -27%; that for `Cc1ccc(C(=O)O)cc1-c1ccc(/C=C2\SC(=O)N(CC(=O)Nc3ccccc3)C2=O)o1` was 87% (active); that for `Cc1onc(-c2ccccc2)c1C(=O)NC(=S)Nc1sc2c(c1C#N)CCCC2` was -3%.
The value for `Cc1occc1C(=O)Nc1cccc([N+](=O)[O-])c1` was -20%.
With `COc1cc(NC(=O)c2ccc3c(c2)OCO3)ccc1NC(=O)c1cccs1`, the activity increase over dofetilide control, less the hit threshold was -22%.
Then `COc1ccc(-c2c(C)c3ccc(OCC(C)=O)cc3oc2=O)cc1`, with -20%.
Then `CC(/C=C1\SC(=S)N(NS(=O)(=O)c2ccccc2)C1=O)=C\c1ccccc1`, with 15% (active).
`O=[N+]([O-])c1ccc(S(=O)(=O)Nc2ccc(S(=O)(=O)N3CCCC3)cc2)cc1`: the activity increase over dofetilide control, less the hit threshold is -23%.
The value for `O=C(CCc1ccccc1)Nc1nnc(-c2ccccn2)o1` was -12%; that for `COc1cc(OC)cc(C(=O)NC(=S)N(Cc2ccccc2)C(C)C)c1` was 30% (active).
Then `Nc1cccc2c1C(=O)N(CC(=O)NC13CC4CC(CC(C4)C1)C3)C2=O`, with -9%.
The value for `CCCCCC/C(C)=C1/SC(=S)NC1=O` was 87% (active); that for `COc1ccc(NC(=O)CNC(=O)c2cccs2)cc1Cl` was -8%; that for `Oc1c(Cl)cc(Cl)cc1Sc1cc(Cl)cc(Cl)c1O` was 76% (active).
Turning to `S=c1[nH]c2cc(-c3ccccc3)ccc2o1`, the activity increase over dofetilide control, less the hit threshold is 84% (active).
Then `CCCCNC(=S)NC(=O)c1ccc([N+](=O)[O-])cc1`, with -4%; and `Cc1ccccc1NC1=C/C(=N\S(=O)(=O)c2ccc(C(=O)O)cc2)c2ccccc2C1=O`, with -6%.
The value for `CC(=O)c1ccc(N2CCN(C(=O)Cc3ccccc3)CC2)c(F)c1` was -15%; that for `O=C(NC(=S)Nc1ccc(C(F)(F)F)cc1)c1csnn1` was 60% (active).
The value for `S=c1nc(-c2ccccc2)[nH]c2ccc(Br)cc12` was 95% (active); that for `O=[N+]([O-])c1ccc(Nc2ccc(Cl)cc2)nc1` was -17%; that for `CCCCCOCC1CC(C/C(C)=N/Nc2nc(-c3ccccc3)cs2)C(=O)O1` (centres undefined) was -5%.
